From PubChem BioAssay (NCI) come the findings set out here.

About 83,000 compounds went through this panel and 20% of them were active in at least one assay; those are over-represented in the sample as a whole.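 Compound tested at a single concentration for 48 hours in 96-well plates; a percent growth value below 10 was scored as active.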 Unmarked numbers belong to inactive results. Active and inactive are the calls of the source.

Holding throughout (test): NCI-60 one-dose screen, 48 h (100 = growth as untreated, 0 = no growth, -100 = all killed)
Conditions in all cases: 10 µM unless noted

For test [1], the system named is NCI-H23 lung.
Test [2] relates to NCI-H226 lung.
In test [3] the test system is NCI-H322M lung.
Test [4] relates to HOP-62 NSCLC.
The subject of test [5] is NCI-H460 lung.
The test system of test [6] is HOP-92 NSCLC.
The test system of test [7] is NCI-H522 lung.
The subject of test [8] is A549/ATCC NSCLC.
The subject of test [9] is 786-0 renal.
In test [10] the test system is COLO 205 colon.

`COc1ccc2[nH]c(=O)cc(-n3ncc(C(=O)/C=C/c4cc(OC)c(OC)c(OC)c4)c3C)c2c1`: the growth in test [1] is -45.1% (active); in test [2], -21.7% (active); in test [3], 5.89% (active); in [4], 0.688% (active); in [5], -30.4% (active); in test [6], 44.2%. Also, the growth was -81.1% (active) in test [7], 8.31% (active) in test [8], -15% (active) in [9] and -92.5% (active) in test [10].
As to `CCCCCCCCCc1ccc(C(=O)Nc2cc(C)ccc2C(=O)OC)cc1`, the growth in test [1] is 102%; in test [2], 98.9%; in test [3], 112%; in test [4], 107%; in test [5] it was 115%; in test [6], 61.6%. Moreover, the growth in test [7] was 101%; in test [8], 114%; in test [9], 101%; in test [10] it was 131%.
Regarding `CS(=O)(=O)Nc1cc(-c2ccc3ncnc(N4CCc5cc(F)c(Cl)cc54)c3c2)cnc1Cl`, the growth in test [1] is 4.88% (active); in test [2], 8.15% (active); in [3], 8.81% (active); in test [4], 27.8%; in test [5], 12.1%; in test [6], -20.7% (active). The growth was 17.7% in [7], -3.2% (active) in [8], 4.55% (active) in [9] and -1.45% (active) in test [10].
Consider `COc1cc(CNC(=O)C[C@H](C)CCC=C(C)C)ccc1OCc1cn(-c2ccc(Cl)c(Cl)c2)nn1`, for which the growth in test [1] is 68.5%; in test [2] it was 50.5%; in [3], 82.5%; in test [4], 95.7%; in test [5] it was 45.5%; in test [6], 51.6%. In addition, the growth in [7] is 61.5%; in test [8] it was 46.5%; in test [9], 80.4%; in test [10], 53.6%.
For `COc1ccc(OC)c(Cn2cc(C#N)c(N)c2C(=O)c2ccc(Br)cc2)c1`, the growth in test [1] is 54.4%; in test [2], 64.9%; in test [3], 85.8%; in test [4] it was 40.2%; in test [5] it was 41.8%; in test [6], 55.7%. In addition, the growth in test [7] was -29% (active); in test [8], 46.4%; in test [9], 63.9%; in test [10], 30.4%.
On to `CN1C(=O)/C(=C\C(=O)c2cc3ccccc3oc2=O)c2ccccc21`, for which the growth in test [1] was 46.3%; in test [2], 75.4%; in test [3], 98.7%; in test [4] it was 54.4%; in [5], 92.1%; in [6] it was 64.3%. In addition, the growth in test [7] is -68.8% (active); in [8], 78.3%; in test [9], 80.7%; in [10], 52.2%.
For `O=C(N/N=C/c1ccc(Cl)o1)c1[nH]c2ccc(Br)cc2c1-c1ccccc1`, the growth is -29.7% (active) in [1]; -42.1% (active) in test [2]; 26.3% in test [3]; -48.3% (active) in test [4]; -70.8% (active) in test [5]; 9.01% (active) in test [6]. The growth is -59.8% (active) in test [7], -23.2% (active) in [8], -57.7% (active) in test [9] and -39.9% (active) in [10].
`COc1ccc(NC(=O)N/N=C/c2c[nH]c3ccccc23)cc1`: the growth was 40% in test [1]; 34.7% in test [2]; 43.2% in [3]; 44.1% in [4]; 14.9% in test [5]; 69.5% in test [6]. Besides, the growth was -34.7% (active) in test [7], 45.6% in test [8], 44.8% in test [9] and 4.05% (active) in test [10].
Regarding `CCCCN1C(=O)/C(=C\C(=O)c2cc3ccccc3oc2=O)c2ccccc21`, the growth was 79% in [1]; 88.5% in test [2]; 99.4% in [3]; 92.3% in [4]; 86.4% in [5]; 63.7% in [6]. Besides, the growth in test [7] was -19.9% (active); in [8] it was 106%; in test [9], 75%; in test [10], -20.5% (active).
In the case of `CC(C)(C)OC(=O)N1C/C(=C\c2ccc(F)cc2)C(=O)/C(=C/c2ccc(F)cc2)C1`, the growth was -77.7% (active) in test [1]; -43.8% (active) in test [2]; 29.6% in [3]; 14.6% in [4]; 1.19% (active) in [5]; -30.5% (active) in test [6]. Moreover, the growth in [7] was -89% (active); in test [8], 35.3%; in [9], -74.8% (active); in test [10], -47.2% (active).
Regarding `O=C(CSc1nc2ccccc2c(=O)[nH]1)Nc1ccccc1C(=O)O`, the growth in [1] is 104%; in test [2] it was 102%; in test [3], 101%; in test [4], 97.8%; in [5], 118%; in test [6], 118%. Moreover, the growth in [7] was 107%; in test [8], 112%; in test [9] it was 107%; in [10], 124%.
With `CN(C)c1nc(NCCNS(=O)(=O)c2ccc(C(=O)/C=C/c3ccccc3)cc2)nc(N2CCOCC2)n1`, the growth in [1] is 93.2%; in test [2] it was 82.6%; in test [3], 96.9%; in test [4] it was 108%; in test [5] it was 101%; in test [6] it was 94.9%. For the same compound, the growth in test [7] was 67.5%; in test [8], 78.8%; in [9], 66.4%; in test [10], 105%.
Turning to `COC(=O)c1c(C(=O)OC)c2ccc3c4ccccc4ccc3n2c1C(=O)C(C)Br` (stereo not given), the growth in [1] was 33.4%; in [2] it was 61.7%; in test [3] it was 83.4%; in test [4] it was 67.1%; in test [5], 17.2%; in test [6], 53.5%. The growth is -55.9% (active) in test [7], 50.5% in [8], 41.9% in test [9] and 43.2% in test [10].
Take `OC(c1ccccc1)(c1ccccc1)C1CCN(c2ccc3nnc(Cl)n3n2)CC1`: the growth in [1] was 36.8%; in [2], 11.2%; in test [3], 74.1%; in [4], 63.7%; in test [5], 19.8%; in [6], 19.7%. The growth was -60.4% (active) in test [7], 36.3% in test [8], 41.8% in test [9] and -29.4% (active) in test [10].
On to `Cn1cc(-c2cc(N)n3nc(-c4c[nH]c5ccc(Cl)cc45)cc3n2)c2cc(Br)cnc21`, for which the growth in test [1] was -58.6% (active); in [2] it was -12.5% (active); in [3] it was 32.3%; in [4] it was -22.4% (active); in test [5] it was -58% (active); in [6], -76.8% (active). For the same compound, the growth in [7] was -71% (active); in [8], -64.9% (active); in test [9] it was -93.7% (active); in test [10], -91.6% (active).
Consider `COc1ccc2[nH]cc(-c3cc(N)n4nc(-c5c[nH]c6ccccc56)cc4n3)c2c1`, for which the growth is -12.1% (active) in test [1]; 74.5% in [2]; 18.3% in [3]; -45.2% (active) in test [4]; -22.8% (active) in [5]; -1.68% (active) in [6]. Moreover, the growth in [7] is -65.3% (active); in test [8] it was 1.46% (active); in test [9], -88.3% (active); in test [10], -82.5% (active).
For `O=C1CCC(N2C(=O)c3cccc(NCCCCCC(=O)N4CCN(c5ccc6nc7c(nc6c5C(F)(F)F)C(=O)c5ncccc5C7=O)CC4)c3C2=O)C(=O)N1` (stereo not given), the growth in test [1] was -49% (active); in [2], -51.3% (active); in test [3], -73.8% (active); in [4], -74.2% (active); in [5], -48.3% (active); in [6], -40.2% (active). The growth was -62% (active) in [7], -64.3% (active) in test [8], -56.5% (active) in [9] and -75.9% (active) in [10].
Turning to `O=C1Nc2ccccc2/C1=C/C(=O)c1cc2ccccc2oc1=O`, the growth in test [1] was 93.4%; in test [2], 93.7%; in test [3] it was 102%; in test [4], 101%; in test [5], 108%; in [6], 119%. For the same compound, the growth is -34.9% (active) in test [7], 106% in [8], 117% in test [9] and -15.4% (active) in test [10].
`CCCCCCCCc1ccc(C(=O)Nc2ccc(C)cc2C(=O)O)cc1`: the growth is 85.2% in [1]; 84.3% in test [2]; 91.1% in [3]; 96.3% in test [4]; 88.4% in test [5]; 10.4% in test [6]. In addition, the growth in test [7] is 73.2%; in [8], 66.8%; in test [9], 89.6%; in test [10], 119%.
Take `Cc1cc(C(NC(=O)C2CC3(CC(Nc4cccc5c4C(=O)N(C4CCC(=O)NC4=O)C5=O)C3)C2)c2ccc3c(c2)OC(F)(F)O3)c(O)c2ncccc12` (stereo not given): the growth in test [1] was 6.24% (active); in test [2], -2.38% (active); in test [3], 27.5%; in [4], -10.9% (active); in test [5] it was 1.76% (active); in test [6], -1.71% (active). Moreover, the growth is 2.63% (active) in [7], 9.67% (active) in test [8], -12.8% (active) in test [9] and 13.2% in test [10].
In the case of `CCOC(=O)/C(F)=C/C1CC1C(c1ccccc1)c1ccccc1` (stereo not given), the growth was 73.8% in [1]; 91.8% in [2]; 80.6% in test [3]; 125% in [4]; 38.7% in test [5]; 84.1% in test [6]. The growth was 94.8% in test [7], 91.7% in test [8], 93% in [9] and 117% in test [10].
As to `NS(=O)(=O)c1cccc(Nc2nc(SCC(=O)c3ccc(F)cc3)nc3ccccc23)c1`, the growth in test [1] was 5.36% (active); in test [2], 15.3%; in [3], 22.9%; in [4], 5.89% (active); in test [5], 12.5%; in test [6], 29%. The growth in test [7] is -0.334% (active); in [8] it was 28.1%; in test [9], 26.1%; in test [10], 26.4%.
Regarding `COc1cc(C2C(C(=O)OCc3ccccc3)=C(C)Nc3nc4ccccc4n32)cc(OC)c1OC` (stereo not given), the growth was 45.8% in test [1]; -37.3% (active) in test [2]; 40.9% in test [3]; 31.1% in test [4]; 16% in [5]; -0.272% (active) in test [6]. Also, the growth was -7% (active) in test [7], 34.9% in test [8], -66.1% (active) in [9] and 52.5% in [10].
Take `CN1CCc2c(sc3ncnc(N/N=C/c4cccc(Cl)c4Cl)c23)C1`: the growth in test [1] was -6.68% (active); in test [2] it was 134%; in test [3], 77.3%; in test [4], -38.2% (active); in test [5], -71.1% (active); in test [6], 58.4%. For the same compound, the growth in test [7] is 68.8%; in test [8], -70.1% (active); in test [9], -16.1% (active); in test [10], -80.3% (active).
As to `COc1ccc(C(=O)c2cc(C(C)=O)c3c(C)cc(C)cn23)cc1`, the growth was 47.7% in test [1]; 44.4% in [2]; 76.8% in [3]; 34.5% in test [4]; 45.4% in [5]; 46.8% in test [6]. Besides, the growth in [7] is 2.3% (active); in [8], 45.3%; in [9], 45.4%; in test [10], 92.7%.
